# PubChem BioAssay (NCATS)
# Inconclusive results are not listed. Entries that show only a call come without a potency. Unmarked numbers belong to inactive results. Active and inactive are the calls of the source. Calls follow the shape of the dose curve; as a rule, active = well fitted inhibition curve with a large enough effect; inconclusive = small, poorly fitted or top-dose-only effect; inactive = flat fitted curve, though single readings scatter.
# Assay: P-glycoprotein substrates identified in KB-8-5-11 adenocarcinoma cell line, qHTS therapeutic library screen (AID 1346987); also: nearly all actives have a fitted effect of over 65% in size
# Settings: KB-8-5-11 (P-gp overexpressing) viability, CellTiter-Glo, 72 h; series mostly up to 44.5 µM
# Outline: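 Luminescence from CellTiter-Glo, read 5 min after addition, quantified survival of KB-8-5-11 (P-gp-overexpressing) cells exposed to compounds for 72 h. AC50 was derived from concentration-response curves.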
# Potency is read from the fitted curve at half-maximal effect.
SMILES,Potency,"activity change, negative = cytotoxicity",outcome
CC(CCc1ccc(O)cc1)O[C@@H]1O[C@H](CO[C@H]2OC[C@](O)(CO)[C@H]2O)[C@@H](O)[C@H](O)[C@H]1O (stereo partly drawn),inactive,,
CN1[C@H]2C[C@H](OC(=O)[C@H](CO)c3ccccc3)C[C@@H]1[C@@H](O)C2,inactive,,
O=C1CN=C(c2ccccc2)c2cc(Cl)ccc2N1CC1CC1,9.2 µM (active),,
CCNCC(O)c1cccc(O)c1 (stereo not drawn),inactive,,
CO[C@H]1[C@@H](O)C[C@H](O[C@H]2[C@@H](O)C[C@H](O[C@H]3[C@@H](O)C[C@H](O[C@H]4CC[C@@]5(C)[C@H](CC[C@@H]6[C@@H]5C[C@@H](O)[C@]5(C)[C@@H](C7=CC(=O)OC7)CC[C@]65O)C4)O[C@@H]3C)O[C@@H]2C)O[C@@H]1C,0.259 µM (active),,
CC(=O)OC1CC(O)C(C)(C)C2CC(OC(C)=O)C3(C)C(CCC4(C)C(c5ccoc5)C(=O)C5OC543)C12C (stereo not drawn),inactive,,
CCOC(=O)c1ccccc1C(=O)OCC,inactive,,
CC12CCC3C(CCC4(O)CC(O)CCC34C=O)C1(O)CCC2C1=CC(=O)OC1 (stereo not drawn),0.651 µM (active),,
O=C1CCO1,inactive,,
CNc1ccc(C(=O)CC(O)CCC(C)C2OC(=O)CC(O)CC(=O)CC(O)CC(O)CC(O)CC(O)CC3(O)CC(O)C(C(=O)OC)C(CC(O[C@@H]4O[C@H](C)[C@@H](O)[C@H](N)[C@@H]4O)/C=C/C=C/C=C/C=C/C=C/C=C/C=C/C2C)O3)cc1 (stereo partly drawn),inactive,,
COC1=CC(=O)O[C@@H](CCc2ccccc2)C1,inactive,,
O=C(NCNC(=O)NC1C(=O)NC(=O)N1CO)NC1C(=O)NC(=O)N1CO (stereo not drawn),inactive,,
O=c1[nH]cc(N(CCCl)CCCl)c(=O)[nH]1,inactive,,
CCC(=O)O[C@@](Cc1ccccc1)(c1ccccc1)[C@@H](C)CN(C)C,inactive,,
CC(=O)O[C@H]1C[C@H](O[C@H]2[C@@H](O)C[C@H](O[C@H]3[C@@H](O)C[C@H](O[C@H]4CC[C@@]5(C)[C@H](CC[C@@H]6[C@@H]5C[C@@H](O)[C@]5(C)[C@@H](C7=CC(=O)OC7)CC[C@]65O)C4)O[C@@H]3C)O[C@@H]2C)O[C@H](C)[C@H]1O[C@@H]1O[C@H](CO)[C@@H](O)[C@H](O)[C@H]1O,0.206 µM (active),,
C/C=C(\C)C(=O)OC1C(C)OC(OC2C(C)OC(OC3CCC4(C)C(=CCC5C4CCC4(C)C(C(C)OC6OC(COC7OC(CO)C(O)C(O)C7O)C(O)C(O)C6O)CCC54O)C3)CC2OC)C(O)C1OC (stereo not drawn),,7.92% [at 9.29 µM],
CC[C@H]1CN2CC[C@H]1C[C@H]2[C@H](O)c1ccnc2ccc(OC)cc12,inactive,,
CN1CCCC(=C(c2cccs2)c2cccs2)C1,inactive,,
C=CCC1(C(C)CCC)C(=O)N=C(S)NC1=O (stereo not drawn),inactive,,

SMILES,Potency,"activity change, negative = cytotoxicity",outcome
O=c1ccc2cc(O[C@@H]3O[C@H](CO)[C@@H](O)[C@H](O)[C@H]3O)c(O)cc2o1,inactive,,
COC1CC(O[C@H]2CC[C@@]3(C)C(=CCC4C3C(O)[C@@H](O)[C@]3(C)[C@@H](C(C)=O)CC[C@]43O)C2)OC(C)C1OC1CC(OC)C(OC2OC(C)C(O)C(O)C2O)C(C)O1 (stereo partly drawn),,,inactive [at 9.29 µM]
C[C@]12CC[C@@H](O)C[C@H]1CC[C@@H]1[C@@H]2CC[C@]2(C)C(=O)CC[C@@H]12,inactive,,
Cc1c(Cl)cccc1S(=O)(=O)Nc1nc(CC(=O)N2CCN(C)CC2)cs1,inactive,,
C[N+]1(C)[C@@H]2CC[C@H]1CC(OC(=O)c1c[nH]c3ccccc13)C2 (stereo partly drawn),inactive,,
C[C@@]1(C(=O)O)CC[C@]2(C)CC[C@]3(C)C4=CC(=O)c5cc(O)c(O)cc5[C@]4(C)CC[C@@]3(C)[C@@H]2C1,inactive,,
CCN1C[C@]2(OC(=O)c3ccccc3NC(C)=O)CC[C@H](OC)[C@@]34[C@@H]2C[C@@H]([C@@H]13)[C@@]1(O)C[C@H](OC)[C@H]2C[C@@H]4[C@]1(O)[C@H]2OC,inactive,,
C[C@@H]([C@H](O)c1ccccc1)N(C)C,inactive,,
C[C@H]1CC[C@]2(NC1)O[C@H]1C[C@H]3[C@@H]4CC[C@H]5C[C@@H](O[C@@H]6O[C@H](CO)[C@H](O[C@@H]7O[C@H](CO)[C@@H](O)[C@H](O[C@@H]8OC[C@@H](O)[C@H](O)[C@H]8O)[C@H]7O[C@@H]7O[C@H](CO)[C@@H](O)[C@H](O)[C@H]7O)[C@H](O)[C@H]6O)CC[C@]5(C)[C@H]4CC[C@]3(C)[C@H]1[C@@H]2C,20.6 µM (active),,
S=C=S,inactive,,
CCN1C[C@]2(COC)[C@H](O)C[C@H](OC)[C@@]34[C@@H]5C[C@@]6(O)[C@H](OC(=O)c7ccccc7)[C@@H]5[C@@](OC(C)=O)([C@@H]([C@H](OC)[C@H]23)[C@@H]14)[C@@H](O)[C@@H]6OC,inactive,,
CC(=O)O[C@H]1C[C@@H](OC(C)=O)C(C)(C)C2C[C@@H](O)[C@]3(C)C(CC[C@@]4(C)[C@H](C5=CC(=O)OC5O)C[C@H]5O[C@]543)[C@]21C (stereo partly drawn),inactive,,
Clc1ccc(N2C[C@H]3CC[C@@H](C2)N3)nn1,inactive,,
Cc1ccccc1-n1c(CF)nc2ccc(N)cc2c1=O,inactive,,
CC(C)Nc1ccc(Nc2ccccc2)cc1,20.6 µM (active),,
Oc1ccc2c3c1O[C@H]1[C@H](N(CCCl)CCCl)CC[C@@]4(O)[C@@H](C2)N(CC2CC2)CC[C@]314,,0.87% [at 9.29 µM],
Oc1cc(Cl)c(Cl)cc1Cl,inactive,,
CN1[C@@H]2CC[C@H]1CC(OC(=O)C1C=Nc3ccccc31)C2 (stereo partly drawn),inactive,,
C[C@@H](Cc1ccccc1)N(C)C,inactive,,
